Bioassay records from PubChem.
PAFAH2 inh: PAFAH2 enzyme inhibitors, primary screen, biochemical, fluorescence polarization, human; Platelet-activating factor acetylhydrolase 2, cytoplasmic (Homo sapiens), Q99487; recombinant PAFAH2, FP-rhodamine activity probe; inhibition, % at 3.39 µM; 340,000 compounds, 0.99% hits;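 active means inhibition above the mean over all tested compounds plus 3 SD, cut at about 30% in these data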;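 further: inhibitors block probe labeling of enzyme so polarization drops; 0% = enzyme with DMSO and 100% = wells lacking PAFAH2 protein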
EBNA-1 inh: EBNA-1 DNA-binding inhibitors, primary screen, biochemical, fluorescence polarization. inhibition, % at 14.8 µM. 300,000 compounds, 0.34% hits; in the data active means inhibition above about 28%
PAFAH1B3 inh: PAFAH1B3 enzyme inhibitors, primary screen, biochemical, fluorescence polarization, human. recombinant PAFAH1B3, FP-rhodamine probe. AID 492972, 2010. inhibition, % at 3.39 µM. Platelet-activating factor acetylhydrolase IB subunit alpha1 (Homo sapiens), Q15102. 340,000 compounds, 0.28% hits;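 active means inhibition above the screen-wide average of all tested compounds plus 3 SD, cut at about 25% in these data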;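 further: 0% = enzyme with DMSO only and 100% = wells lacking PAFAH1B3 protein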
PAFAH1B2 inh: PAFAH1B2 enzyme inhibitors, primary screen, biochemical, fluorescence polarization, human; Platelet-activating factor acetylhydrolase IB subunit alpha2 (Homo sapiens), P68402; recombinant PAFAH1B2, FP-rhodamine activity probe; inhibition, % at 3.39 µM; 340,000 compounds, 1.2% hits; AID 492953, 2010;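 active means inhibition above the mean of all tested compounds plus 3 SD, cut at about 24% in these data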;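 further: 0% = enzyme with DMSO and 100% = wells lacking PAFAH1B2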
Target sequence (P68402 whole entry, looked up): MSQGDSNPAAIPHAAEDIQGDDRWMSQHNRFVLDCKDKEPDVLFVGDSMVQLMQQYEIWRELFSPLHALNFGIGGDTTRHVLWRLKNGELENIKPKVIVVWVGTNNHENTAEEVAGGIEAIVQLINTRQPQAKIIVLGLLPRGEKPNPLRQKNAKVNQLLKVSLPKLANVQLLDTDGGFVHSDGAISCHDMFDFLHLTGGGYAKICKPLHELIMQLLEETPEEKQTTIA
ZTA counter: blocks Epstein-Barr virus ZTA, an EBNA-1 counter-screen; AID 2234; ZTA-DNA binding, fluorescence polarization; 320,000 compounds, 0.15% hits; inhibition, % at 11 µM; in the data active means inhibition above about 33%
Target sequence (P03206 whole entry, looked up): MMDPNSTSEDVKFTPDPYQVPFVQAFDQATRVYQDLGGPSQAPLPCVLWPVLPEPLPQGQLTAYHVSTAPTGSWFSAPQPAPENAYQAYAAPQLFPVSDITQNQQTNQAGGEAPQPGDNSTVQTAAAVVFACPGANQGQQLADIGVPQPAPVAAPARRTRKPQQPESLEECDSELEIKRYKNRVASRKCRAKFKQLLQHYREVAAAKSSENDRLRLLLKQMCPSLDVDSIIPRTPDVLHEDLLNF
rCAG RNA binder: binders of r(CAG) RNA repeats, primary screen, biochemical, fluorescence. r(CAG) RNA repeat, TO-PRO-1 dye displacement fluorescence. inhibition, % at 3 µM. 370,000 compounds, 1.3% hits. AID 651821, 2012;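 active means inhibition above the plate cutoff, the mean of all test compounds on that plate plus 3 SD, cut at about 35% in these data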;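 further: 0% = DMSO alone and 100% = 100 µM mitoxantrone as full dye displacement; higher means more dye released from RNA so lower well fluorescence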
PAFAH2 confirm: PAFAH2 enzyme inhibitors, confirmation, biochemical, fluorescence polarization, human; shares compounds with PAFAH2 inh; recombinant PAFAH2, FP-rhodamine activity probe; inhibition, % at 3.39 µM; 2,300 compounds, 65% hits;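 active means mean inhibition over three repeats above a set limit taken from the earlier primary screen, cut at about 30% in these data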;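 further: inhibitor blocks binding of rhodamine activity probe so polarization falls; 0% = enzyme with DMSO and 100% = wells lacking PAFAH2 protein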
rCAG binder conf: small molecules binding CAG repeat RNA – biochemical, fluorescence, confirmation. shares compounds with rCAG RNA binder. r(CAG) RNA repeat, TO-PRO-1 dye displacement fluorescence. inhibition, % at 3 µM. 4,300 compounds, 70% hits. AID 652065, 2013;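 active means inhibition above a per-plate cutoff, the mean inhibition of sample wells plus 3 SD, cut at about 35% in these data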;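 further: loss of TO-PRO-1 fluorescence as compound displaces dye from 1x1 AA loop RNA; 0% = DMSO only wells and 100% = 100 µM mitoxantrone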
DNA CAG counter: displacement of TO-PRO-1 from CAG DNA duplex, counter-screen for rCAG RNA repeat binder project, biochemical, fluorescence, TO-PRO-1 dye, d(CAG) DNA oligo; AID 652068, 2013; inhibition, % at 3 µM; 4,300 compounds, 94% hits; shares compounds with rCAG RNA binder; d(CAG) DNA oligo TO-PRO-1 dye displacement;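 active means inhibition above its plate's cutoff, the mean test-well inhibition plus 3 SD, cut at about 4.8% in these data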;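 further: 0% = DNA dye mix with DMSO and 100% = 100 µM mitoxantrone; hits displace the dye from DNA and so lower well fluorescence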
* = called active by the depositor. Most compounds without a hit are left out; they make up all but 2.9% or so of the library.

For O=C1NC(=S)N(c2ccccc2)C(=O)/C1=C/c1ccco1 the results were PAFAH2 inh 30.0*, EBNA-1 inh 5.5, PAFAH1B3 inh 5.9, PAFAH1B2 inh 1.9, ZTA counter 21.2, rCAG RNA binder 89.4*, PAFAH2 confirm 58.8*, rCAG binder conf 90.0* and DNA CAG counter 63.2*.
Screening COc1ccc(/C=C2/C(=O)N(Cc3ccco3)C(=O)N(C(C)C)C2=O)cc1 returned PAFAH2 inh 30.0*, EBNA-1 inh -0.1, PAFAH1B3 inh 0.8, PAFAH1B2 inh 0.6, ZTA counter 6.7, rCAG RNA binder 59.6*, PAFAH2 confirm -0.6, rCAG binder conf 76.6* and DNA CAG counter 40.8*.
O=C1NC(=O)N(CCC2=CCCCC2)C(=O)/C1=C\c1cccs1 was read as PAFAH2 inh 54.7*, EBNA-1 inh 13.0, PAFAH1B3 inh 5.6, PAFAH1B2 inh 9.2, ZTA counter -2.3, rCAG RNA binder 42.0*, PAFAH2 confirm 45.8*, rCAG binder conf 6.5 and DNA CAG counter 3.4.
Screening COc1ccc(N2C(=O)NC(=O)/C(=C\c3ccc([N+](=O)[O-])s3)C2=O)cc1 returned PAFAH2 inh 26.8, EBNA-1 inh 4.8, PAFAH1B3 inh 23.6, PAFAH1B2 inh 21.2, ZTA counter 12.6, rCAG RNA binder 76.1*, rCAG binder conf 54.4* and DNA CAG counter 20.6*.
For CCN(CC)c1ccc(N=Cc2c(O)n(-c3ccccc3C)c(=O)[nH]c2=O)cc1 the results were PAFAH2 inh 5.7, EBNA-1 inh -7.1, PAFAH1B3 inh 8.5, PAFAH1B2 inh -7.7, ZTA counter 32.5 and rCAG RNA binder 8.7.
For Cc1ccc(/C=C2\C(=O)NC(=O)N(CC3CCCO3)C2=O)s1 (centres undefined) the results were PAFAH2 inh 33.2*, EBNA-1 inh 2.8, PAFAH1B3 inh 2.4, PAFAH1B2 inh 5.4, ZTA counter -20.0, rCAG RNA binder 0.8 and PAFAH2 confirm 8.0.
`O=C1NC(=S)NC(=O)C1=Cc1cccn1-c1ccc(O)cc1` gave PAFAH2 inh 25.4, PAFAH1B3 inh 5.3, PAFAH1B2 inh 5.5 and rCAG RNA binder 17.8.
Screening Cn1cccc1/C=C1\C(=O)NC(=O)N(CCC2=CCCCC2)C1=O returned PAFAH2 inh 25.5, PAFAH1B3 inh 0.9, PAFAH1B2 inh 4.2 and rCAG RNA binder 9.7.
Screening C=CCn1c(O)c(/C=N/NC(=O)CCCC)c(=O)[nH]c1=S returned PAFAH2 inh 3.6, EBNA-1 inh -0.1, PAFAH1B3 inh -3.5, PAFAH1B2 inh 0.8, ZTA counter 4.6 and rCAG RNA binder 1.5.
`CCC1(C(=O)c2ccccc2)C2c3ccccc3OC(=O)C21C(C)=O` (centres undefined) gave EBNA-1 inh -0.8, ZTA counter 13.3 and rCAG RNA binder -0.5.
`O=c1[nH]cc(COCC(F)(F)C(F)(F)C(F)(F)F)c(=O)[nH]1` gave PAFAH2 inh 4.6, EBNA-1 inh -1.6, PAFAH1B3 inh 5.6, PAFAH1B2 inh 6.6, ZTA counter 10.8 and rCAG RNA binder 3.4.
Cn1cccc1/C=C1\C(=O)NC(=O)N(Cc2ccccc2Cl)C1=O was read as PAFAH2 inh 30.5*, PAFAH1B3 inh 3.1, PAFAH1B2 inh 1.9, rCAG RNA binder 45.8*, PAFAH2 confirm 10.6, rCAG binder conf 10.1 and DNA CAG counter 4.1.
Cc1cc(OCC(=O)NCC(O)c2ccccc2)c2c3c(c(=O)oc2c1)CCCC3 (centres undefined) was read as PAFAH2 inh 3.6, EBNA-1 inh -3.5, PAFAH1B3 inh -0.5, PAFAH1B2 inh 4.3, ZTA counter -25.6 and rCAG RNA binder 1.8.
